The list is not random: actives were taken first. Their share in the collection is about 2.4%.
D2 ag-1 – HTS Assay for Allosteric Agonists of the Human D2 Dopamine Receptor: Primary Screen for Agonists; AID 485358, 2010; activation, % at 2 µM; 0.53% of 340,000 active; HEK293 T-REx D2 cells, calcium flux agonist mode;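 active means activation over 3 SD above normal in the single-dose calcium agonist read, cut at about 30% in these data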
Target sequence (P14416 whole entry, looked up): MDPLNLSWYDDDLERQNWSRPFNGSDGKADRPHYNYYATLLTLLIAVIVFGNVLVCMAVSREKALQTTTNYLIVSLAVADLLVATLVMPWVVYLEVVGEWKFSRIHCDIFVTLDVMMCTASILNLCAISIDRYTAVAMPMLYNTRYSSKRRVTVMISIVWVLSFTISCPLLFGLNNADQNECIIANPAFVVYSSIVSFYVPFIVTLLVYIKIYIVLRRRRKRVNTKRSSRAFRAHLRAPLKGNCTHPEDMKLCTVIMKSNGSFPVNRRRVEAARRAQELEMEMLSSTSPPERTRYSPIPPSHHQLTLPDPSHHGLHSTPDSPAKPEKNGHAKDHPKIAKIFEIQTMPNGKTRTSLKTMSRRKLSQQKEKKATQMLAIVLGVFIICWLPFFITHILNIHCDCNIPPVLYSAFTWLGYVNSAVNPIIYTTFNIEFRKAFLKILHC
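Calcium-flux readout, 1 cycle/sec over 180 s following compound pin transfer, in inducible HEK293 Trex D2 cells (force-coupled); dopamine controls included. Positive calcium responses during this window marked compounds as potential agonists.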
D2 PAM-1 – HTS Assay for Positive Allosteric Modulators of the Human D2 Dopamine Receptor: Primary Screen for Potentiators; D(2) dopamine receptor (Homo sapiens), P14416; HEK293 T-REx D2, calcium flux, EC20 dopamine potentiation; potentiation, % at 10 µM; 0.34% of 340,000 active;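 active means potentiation over 3 SD above the plate norm, cut at about 30% in these data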
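Primary screen. Calcium kinetics in induced HEK293 T-REx D2 cells: compound pre-addition 180 s, EC20 dopamine, 180 s more.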
D2 antag – HTS Assay for Allosteric Antagonists of the Human D2 Dopamine Receptor: Primary Screen for Antagonists. D(2) dopamine receptor (Homo sapiens), P14416. HEK293 TREx D2 cells, calcium flux, dopamine EC80. inhibition, % at 10 µM. 2% of 340,000 active. AID 485344, 2010; in the data active means inhibition above about 30%; inactive means below that, where a call was filed
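Antagonism is scored as inhibition of an EC80 dopamine-evoked calcium signal in a force-coupled, tetracycline-inducible HEK293 T-REx D2 line, with compound present 180 s before agonist.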
D2 ag-2 – Beta-Arrestin HTS for Positive Allosteric Modulators of the Human D2 Dopamine Receptor: Agonists | activation, % (test concentration not listed) | 0.084% of 360,000 active | DiscoveRx PathHunter D2 beta-arrestin, luminescence, 90 min; 100% = 57 uM dopamine signal | D(2) dopamine receptor (Homo sapiens), P14416; in the data active means activation above about 40%; inconclusive means between about 15% and that limit
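DiscoveRx PathHunter D2 beta-arrestin cells (2,100/well) attached overnight, then compound-stimulated 90 min at 37 C in HBSS/10 mM HEPES/0.1% Tween-20 buffer; beta-galactosidase complementation read by luminescence after 1 h at ambient temperature. Dopamine 57 uM final (EC100) as control.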
D2 PAM-2 – Beta-Arrestin HTS for Positive Allosteric Modulators of the Human D2 Dopamine Receptor: Potentiators; DiscoveRx D2 beta-arrestin cells, luminescence, 90 min; 100% = 57 uM dopamine signal; potentiation, % (test concentration not listed); 0.23% of 360,000 active; AID 624464, 2012; in the data active means potentiation above about 50%; inconclusive means mostly about 30% to 49%
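PathHunter D2 cells, attached overnight at 37 deg C, received compound in DMSO plus dopamine at EC20 (50 nM final) for 90 min at 37 deg C. Beta-arrestin recruitment was read as luminescence after 1 h with detection reagent at ambient temperature.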
A number is an active result; 0 = inactive; ? = inconclusive; - = no result given.

SMILES | D2 ag-1 | D2 PAM-1 | D2 antag | D2 ag-2 | D2 PAM-2
Cc1cccc(C)c1Nc1c(-c2ccccc2Cl)nc2cnccn12 | 0 | 0 | - | - | -
COc1ccc(/C=N/NC(=O)C[n+]2ccccc2)c(OC)c1OC | 0 | 0 | 35 | 0 | 0
O=C(Nc1ccccn1)c1ccc(Cl)c(S(=O)(=O)N2CCOCC2)c1 | 0 | 0 | 0 | 0 | 0
c1ccc(-c2cn(-c3ccccc3)c3[n+]2CCS3)cc1 | 0 | 0 | 0 | 0 | 0
Cc1ccccc1CNC(=O)C1CCCCN1S(=O)(=O)c1ccc(F)cc1 (configuration not stated) | 0 | 0 | - | - | -
CC1CCCC(C)N1C(=O)CSc1nnc(C2CCCCC2)o1 (configuration not stated) | 0 | 0 | 90 | 0 | 0
CN1CCN(/C=N/C2=C(C#N)C(c3ccccc3)C3=C(CC(C)(C)CC3=O)O2)CC1 (configuration not stated) | 0 | 36 | 0 | 0 | 0
CCOc1ccccc1NC(=O)c1ccc2c(c1)CCCN2S(C)(=O)=O | 0 | 0 | - | - | -
Cc1cc(C)cc(C(=O)NCC(=O)OCN2C(=O)c3ccccc3C2=O)c1 | 0 | 0 | 44 | 0 | 0
CCOc1ccc(OCC)c(NS(=O)(=O)c2cc(-c3onc(C)c3C)ccc2OC)c1 | 0 | 0 | - | - | -
C/C=C/c1ccc(OCCCCN2CC(C)CC(C)C2)c(OC)c1 (configuration not stated) | 0 | 0 | 38 | 0 | 0
CCCCn1c(CNC(=O)CCC)nc2ccccc21 | 0 | 0 | 34 | 0 | 0
O=C1C=CC(=O)N1c1ccc2c(c1)C(NC(=O)C(F)(F)F)c1ccccc1-2 (configuration not stated) | - | - | - | 0 | 0
COc1ccc(N2CCN(C(=O)CCc3c(C)nn(-c4ccc(N5CCCC5)nn4)c3C)CC2)cc1 | - | 0 | - | - | -
CCOC(=O)c1sc(C)c2c(=O)n(Cc3ccc(Cl)cc3)c(C)nc12 | 0 | 0 | 38 | 0 | 0
Cc1ccccc1NC(=S)NC1CCN(Cc2ccccc2)CC1 | 0 | 0 | 78.4 | 0 | 0
Cc1ccc(CNC(=O)NCc2noc3ccc(C)cc23)cc1 | 0 | 0 | - | - | -
FC(F)(F)c1ccccc1CN1CCN(C2CCCCCC2)CC1 | 0 | 0 | 44 | 0 | 0
CCOC(=O)C1=NN(C(=O)c2ccc(C)cc2)C(O)(c2ccc(Cl)cc2)C1 (configuration not stated) | 31 | 0 | 0 | 0 | 0
Cc1cc(C)cc(-c2nnc(SCC(=O)Nc3cc(C)on3)o2)c1 | 0 | 0 | 36 | 0 | 0
O=C(NC1CC1)C1=C[C@@H](c2coc3ccccc3c2=O)C[C@@H](OCCCCO)O1 | - | 0 | 0 | 0 | 0
COc1ccc(NC(=O)CSc2ncnc3sc(C)cc23)cc1 | 0 | 0 | 32 | 0 | 0
COCCNC(=O)C1(C)CCCN(Cc2ccc(Oc3ccccc3)cc2)C1 (configuration not stated) | - | - | - | 0 | 0
CCc1ccc(CN(C)C(=O)c2cc(S(=O)(=O)N3CCOCC3)ccc2N2CCCC2)cc1 | 0 | 0 | 0 | 0 | 0
COc1ccc(-n2nc([N+](=O)[O-])c(=NCCc3ccc(C)cc3)n2O)cc1 | 0 | 0 | 0 | ? | 71
SMILES | D2 ag-1 | D2 PAM-1 | D2 antag | D2 ag-2 | D2 PAM-2
O=c1oc2ccccc2n1CCn1c2ccccc2c2nc3ccccc3nc21 | 0 | 76.0 | 0 | 0 | 0
CC1CCCCN1S(=O)(=O)c1ccc(C(=O)Nc2sccc2C(N)=O)cc1 (configuration not stated) | 0 | 0 | 31 | 0 | 0
CCOC(=O)CNC(=O)Cn1cnc2c(nnn2-c2ccccc2)c1=O | 0 | 0 | 0 | 0 | 0
CN(C)C(CNC(=O)c1ccc(-c2ccccc2)cc1)c1ccccc1 (configuration not stated) | 0 | 0 | 31 | 0 | 0
FC(F)Sc1ccc(NC(=S)NCC2CCCCC2)cc1 | 0 | 0 | 31.9 | 0 | 0
C[C@@H]1CN([C@H](C)CO)C(=O)c2cc(C#C[C@@H](C)O)cnc2O[C@H]1CN(C)C(=O)c1ccc(F)cc1 | - | - | - | 0 | 0
CC(C)CCOC(=O)C1C2C=CC3(CN(Cc4cccs4)C(=O)C13)O2 (configuration not stated) | 0 | 0 | 33 | 0 | 0
Cn1c(=O)c2sccc2n2c(CCCC(=O)NCc3ccc4c(c3)OCO4)nnc12 | 0 | 35 | 0 | 0 | 0
COc1ccc(NC(=O)c2cc(-c3ccccc3OC)on2)cc1 | 0 | 0 | 32.5 | 0 | 0
Cc1ccc(-n2c(SCC(=O)c3c(N)n(C4CC4)c(=O)[nH]c3=O)nnc2N2CCOCC2)cc1 | - | - | - | 0 | 0
c1ccc(C2C3=C(CCCC3)Nc3ncnn32)cc1 (configuration not stated) | 0 | 0 | 31 | 0 | 0
CCOc1ccc(-c2c(C)nn3c(C)c(C(=O)NCc4cccc(OC)c4)cnc23)cc1OCC | 0 | 0 | - | - | -
Cc1ccccc1-c1cc(C(=O)NCc2ccc3c(c2)OCO3)n(CC2CC(c3cccnc3)=NO2)n1 (configuration not stated) | 0 | 0 | 83 | 0 | 0
O=C(CSC1=NS(=O)(=O)c2cc(F)ccc2N1)Nc1cccc(F)c1 | 0 | 0 | 0 | 0 | 0
O=C1C(Cl)=C(NCCCN2CCOCC2)C(=O)c2ccccc21 | - | - | - | 0 | 0
Cc1cc(CN2CCN(c3cccc(C)c3C)CC2)cs1 | 0 | 0 | - | - | -
Cc1sc2nc(C3CC3)nc(SCC(=O)N3CCc4ccccc4C3)c2c1C | 0 | 0 | 0 | 0 | 0
CN(CCOc1cccc(C(F)(F)F)c1)Cc1ccccc1 | - | - | - | 0 | 0
O=c1c2cccnc2n(Cc2ccc(Cl)cc2)c(=O)n1Cc1ccc(F)cc1 | 0 | 0 | - | - | -
Cc1csc(NS(=O)(=O)c2cccc([N+](=O)[O-])c2)n1 | 0 | 0 | 34.3 | 0 | 0
COc1ccc(CNC(=O)Cn2c(-c3ccccc3)cc(C(C)=O)c2C)cc1OC | 0 | 0 | - | - | -

Screens (PubChem BioAssay)
